# Assay outcomes as filed in PubChem BioAssay.
# Hits are enriched below; roughly 3% of the tested compounds scored in any of these assays.
# GDH-TPI inh = GDH-TPI coupling enzyme inhibitors, primary screen, artefact control for M. tuberculosis FBA inhibitor project, biochemical, absorbance, full deck. GDH-TPI coupled enzyme counterscreen, NADH absorbance. inhibition, % at 4.8 µM. hit rate 1.2% among 360,000; in the data active = inhibition above about 30%
# Mtb FBA inh = Mtb FBA enzyme inhibitors, primary screen, biochemical, fluorescence, strain H37Rv. Fructose-bisphosphate aldolase (Mycobacterium tuberculosis (strain ATCC 25618 / H37Rv)), …. purified M. tuberculosis FBA, fluorescence read-out. inhibition, % at 1 µM. hit rate 2.3% among 360,000; in the data active = inhibition above about 27%
# Target sequence (P9WQA3 whole entry, looked up): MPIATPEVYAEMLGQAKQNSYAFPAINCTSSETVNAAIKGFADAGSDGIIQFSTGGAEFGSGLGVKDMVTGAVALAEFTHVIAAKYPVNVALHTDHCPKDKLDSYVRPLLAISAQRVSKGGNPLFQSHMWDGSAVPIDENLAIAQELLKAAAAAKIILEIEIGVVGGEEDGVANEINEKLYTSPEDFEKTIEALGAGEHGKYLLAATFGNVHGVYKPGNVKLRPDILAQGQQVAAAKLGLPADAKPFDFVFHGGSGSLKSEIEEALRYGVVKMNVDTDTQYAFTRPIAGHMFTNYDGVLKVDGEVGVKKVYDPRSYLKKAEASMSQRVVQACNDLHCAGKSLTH
# Mtb BioA inh = M. tuberculosis BioA enzyme inhibitors, primary screen, biochemical, plate reader, single point, HTS. inhibition, % at 9.99 µM. hit rate 0.096% among 360,000. AID 602481, 2012. 7,8-diaminopelargonic acid synthase BioA (Mycobacterium tuberculosis). purified M. tuberculosis BioA enzyme; in the data active = inhibition above about 40%
# Vc quorum ag-1 = inducers of Vibrio cholerae quorum light production without autoinducers, primary screen, BH1578 luxS cqsA deficient, single point | activation, % at 18.7 µM | hit rate 0.16% among 350,000 | V. cholerae BH1578 lux reporter, luminescence, 6 h; in the data active = activation mostly above about 9.7%, no sharp cut-off
# Vc quorum ag-2 = V. cholerae lux activation without autoinducers – BH1578 luxS cqsA deficient, cherry-pick, plate reader, dose response. shares compounds with Vc quorum ag-1. V. cholerae BH1578 lux reporter, luminescence, 6 h. activation, % at 50 µM. 620 tested, under 10 active. AID 602243, 2012; call rule not given here
# HeLa tox = HeLa cell cytotoxicity, dose response, cytotoxicity control, 24 h, dry powder. shares compounds with Vc quorum ag-1. HeLa viability, CellTiter-Glo ATP luminescence. activity change, negative = cytotoxicity, % at 35 µM. 25 tested, under 10 active;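 active = signal drop with fitted half-maximal concentration at or below twice the highest valid dose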
# A number is an active result; – = inactive; · = not tested or not shown.
SMILES,GDH-TPI inh,Mtb FBA inh,Mtb BioA inh,Vc quorum ag-1,Vc quorum ag-2,others
Cc1ccc(OC(=O)CCS(=O)(=O)c2ccc(C)cc2)cc1,–,–,–,–,·,
O=c1cc(CSc2ccccn2)c2ccccc2[nH]1,–,–,–,26.7,–,
O=c1[nH]c2cc(O)ccc2c2ccccc12,–,–,–,–,·,
COc1ccc(/C(C)=N/NC(=O)C2CC2)cc1,–,–,·,–,·,
O=C(Nc1nnc(-c2ccc(Br)cc2)o1)c1cccc(N2C(=O)CCC2=O)c1,–,–,–,–,–,
Cc1cc(SCc2cc(=O)[nH]c3ccccc23)nc2ccccc12,–,–,·,–,·,
COc1ccccc1NC(=O)COC(=O)c1cc(C)oc1C,–,–,–,·,–,
CCN(CC)S(=O)(=O)c1cccc(C(=O)OCC(=O)C23CC4CC(CC(C4)C2)C3)c1,–,–,–,–,–,
CC(C)c1nc(N2CCN(C(=O)c3ccccc3)CC2)c(C#N)c2c1COC(C)(C)C2,–,–,–,–,·,
O=C(Nc1ccc2ccccc2c1)c1cnccn1,–,–,–,–,·,
CSc1nc(C)cc(OCC(=O)N2CCOCC2)n1,–,–,–,32.1,–,
C[C@@H]1CN([C@H](C)CO)C(=O)c2cc(C#C[C@@H](C)O)cnc2O[C@@H]1CN(C)C(=O)c1ccccc1F,·,·,–,·,·,
CCOc1ccc(C(=O)OCC(=O)N2CCCC2)cc1,–,–,–,25.0,–,
CCCS(=O)(=O)N1CCCC(C(=O)NCc2ccc(C)cc2)C1 (centres undefined),–,–,·,–,–,
C[C@@H](O)C#Cc1cnc2c(c1)C(=O)N([C@@H](C)CO)C[C@H](C)[C@H](CN(C)CC1CC1)O2,·,·,–,·,·,
COc1ccc(S(=O)(=O)N2CCOCC2)cc1NC(=O)CSc1nnc(C2CC2)n1C1CC1,–,–,–,40.6,–,
O=C(Nc1ccc(S(=O)(=O)Nc2ncccn2)cc1)C1CC(=O)N(c2ccccc2)C1 (centres undefined),–,–,–,–,–,
CN(CC(=O)Nc1c(Cl)cccc1Cl)C(=O)c1n[nH]c2ccccc12,–,–,–,–,–,
CCCS(=O)(=O)N1CCCC(C(=O)NCCCN(C)Cc2ccccc2)C1 (centres undefined),–,–,–,16.7,–,
CCC(=O)N(CC)c1nc(-c2cc(OC)ccc2OC)cs1,–,–,–,15.4,–,
O=C(/C=C/c1ccco1)NCC(=O)N/N=C/c1ccccc1[N+](=O)[O-],–,–,·,·,·,
CC(C)NC(=O)Nc1cccc2c1O[C@H](CN(C)S(=O)(=O)c1ccccc1)[C@H](C)CN([C@H](C)CO)C2=O,·,·,–,·,·,
NS(=O)(=O)c1ccc(NC(=O)NC2CCCCC2)cc1,–,–,–,32.1,–,
CCOCCCNC(=S)Nc1ccc2nc(N3CCCC3)cc(C)c2c1,–,–,–,–,·,
CN(C)C(=O)[C@H]1[C@H](CO)[C@H]2Cn3c(ccc(-c4ccccc4F)c3=O)[C@@H]1N2C(=O)c1ccncc1,·,·,–,·,·,
SMILES,GDH-TPI inh,Mtb FBA inh,Mtb BioA inh,Vc quorum ag-1,Vc quorum ag-2,others
CC(C)C(=O)Nc1ccc2c(c1)C(=O)N(C)[C@@H]1CC[C@H](CC(=O)O)O[C@H]1CO2,·,·,–,·,·,
CCOC(=O)C1CCCN(C(=O)c2cc3ccccc3cc2OC)C1 (centres undefined),–,–,–,–,·,
COc1ccccc1-c1cn(CC[C@@H]2CC[C@H](NC(=O)C3CC3)[C@H](CO)O2)nn1,·,·,–,·,·,
Cc1noc(C)c1NC(=O)Nc1cccc2c1O[C@H](CN(C)Cc1ccc(C(F)(F)F)cc1)[C@H](C)CN([C@@H](C)CO)C2=O,·,·,–,·,·,
CCn1nnnc1NCc1cccc(OC)c1,·,·,·,·,·,HeLa tox=–
Cc1cccc(Oc2nc(-c3ccccc3)cc(C)c2S(C)(=O)=O)c1C,–,–,·,–,·,
Cc1ccc(S(=O)(=O)N(C)C[C@H]2Oc3ccc(NC(=O)Nc4ccc(C(F)(F)F)cc4)cc3C(=O)N([C@@H](C)CO)C[C@H]2C)cc1,·,·,–,·,·,
CCN(CCNC(=O)C1CCCN(S(=O)(=O)CC)C1)c1ccccc1 (centres undefined),–,–,·,–,–,
O=C(Nc1cccc(-c2ccc(N3CCOCC3)nn2)c1)c1ccccc1Cl,–,–,–,–,–,
Cc1cc(=O)oc2ccc(OCc3ccccc3)cc12,–,–,–,·,–,
Clc1ccc2[nH]c3c(NCCN4CCOCC4)ncnc3c2c1,–,–,–,–,·,
Cc1csc(NC(=O)Cc2nn(C)c(=O)c3ccccc23)n1,–,–,–,25.0,–,
COc1cccc(-c2c(C(=O)N/N=C/c3ccsc3)nnn2-c2nonc2N)c1,–,–,–,–,·,
COc1cc(OC)cc(C(=O)Nc2ccc(Cn3ccnc3)cc2)c1,–,–,–,–,·,
O=C(NCCN1CCOCC1)c1ccc(-c2ccccc2)cc1,–,–,–,–,·,
Cc1cc(C(=O)OCC(=O)Nc2c(Cl)cccc2C(F)(F)F)c(C)o1,–,–,–,–,–,
COc1ccccc1NC(=O)COC(=O)c1oc2ccccc2c1C,–,–,–,26.2,–,HeLa tox=–
O=C(Oc1nsnc1N1CCCCC1)N1CCOCC1,–,–,–,–,–,
CCCS(=O)(=O)N1CCCC(C(=O)NCCCN(C)c2ccccc2)C1 (centres undefined),–,–,–,16.7,–,
CCN(CC(=O)Nc1c(F)cccc1F)C(=O)C1CC(=O)N(c2ccccc2OC)C1 (centres undefined),–,–,–,–,–,
COc1ccccc1NC(=O)COC(=O)c1ccc2c(c1)OCCO2,–,–,–,52.2,–,
O=C(c1cc2cc(Cl)ccc2oc1=O)N1CCOCC1,–,–,–,–,–,
Cc1nc(SCC(=O)O)c2oc3ccccc3c2n1,–,–,–,–,·,
COCCOC(=O)c1c(C)oc2ccc(OCc3cc(C(=O)OC)oc3C)cc12,–,–,–,–,·,
COCC#Cc1cnc2c(c1)C(=O)N([C@@H](C)CO)C[C@@H](C)[C@@H](CN(C)Cc1ccc3c(c1)OCO3)O2,·,·,–,·,·,
CCCCNC(=O)CN(c1cccc(Br)c1)S(C)(=O)=O,–,–,–,32.1,–,
CC(C)C#Cc1cnc2c(c1)C(=O)N([C@H](C)CO)C[C@H](C)[C@H](CN(C)C(=O)Nc1ccccc1)O2,·,·,–,·,·,
COc1ccc(CNC(=O)c2ccc(Cl)c(S(=O)(=O)N3CCOCC3)c2)cc1OC,–,–,–,57.1,–,
O=C(NCc1ccccc1)C1CCCN(S(=O)(=O)c2cccnc2)C1 (centres undefined),–,–,–,–,–,
COc1ccc(C(=O)N2CCC(C(=O)c3ccc(F)cc3)CC2)cc1,–,–,–,16.7,–,
